Inconclusive results are not listed. Activity calls are given as the source filed them. The call rests on the fitted dose curve; in most records, active means well fitted curve in the direction sought with a large enough effect; inconclusive means small, poorly fitted or top-dose-only effect, or another doubt; inactive means no such curve, though single readings can be large; an effect the other way counts as inactive or inconclusive.
Columns and labels:
[1] = tested on: CRL-7250; test: Cytotoxic Profiling of Annotated Libraries Using Quantitative High-Throughput Screening (AID 1296008); settings: Five cell lines viability, CellTiter-Glo ATP luminescence, 48-72 h; max response: hits give low values; further: nearly all actives have a fitted effect of over 60% in size; on max response: on the % scale 0 is the no-effect control and ±100 the full control effect
Summary of the method: (§1)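 Compounds were pin-transferred onto cells and incubated 48 or 72 hr at 37 degree Celsius, 95% humidity. CellTiter-Glo was added, plates sat 10 min at room temperature, then ATP-coupled luminescence was imaged as the viability read-out.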

[2] = tested on: HEK293; test: as above; settings: Five cell lines viability, CellTiter-Glo ATP luminescence, 48-72 h; max response: hits give low values
Summary of the method: as §1

[3] = tested on: HaCat; test: as above; settings: Five cell lines viability, CellTiter-Glo ATP luminescence, 48-72 h; max response: hits give low values
Summary of the method: as §1

[4] = tested on: KB-3-1; test: as above; settings: Five cell lines viability, CellTiter-Glo ATP luminescence, 48-72 h; max response: hits give low values
Summary of the method: as §1

[5] = tested on: NIH3T3; test: as above; settings: Five cell lines viability, CellTiter-Glo ATP luminescence, 48-72 h; max response: hits give low values
Summary of the method: as §1

[6] = tested on: NIH3T3; test: qHTS assay to identify novel small-molecules to repurpose for Merkel cell carcinoma treatment (AID 1296009); settings: MCC and control cell lines, CellTiter-Glo viability, 72 h; at 44.8 µM (top of the series) unless noted; further: nearly all actives have a fitted effect of over 60% in size
Summary of the method: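 Viability readout: ATP luminescence (CellTiter-Glo) after 72 hr drug exposure at 37 degree celsius. Dose-response format was 8 points for NPC and 11 points for MIPE; data normalized to in-plate controls.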

[7] = tested on: C33A; test: Primary qHTS to identify gynecologic anti-cancer compounds using libraries of approved drugs and bioactive compounds (AID 1345084); settings: Gynecologic cancer cell panel viability, ATPlite luminescence, 48 h; series mostly up to 57.5 µM; further: on the % scale 0 is the no-effect control and ±100 the full control effect; nearly all actives have a fitted effect of over 55% in size
Summary of the method: (§2)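 48 h compound exposure at 37 C, 5% CO2; five-point qHTS. ATPlite luminescence readout of cell ATP.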

[8] = tested on: CAOV3; test: as above; settings: Gynecologic cancer cell panel viability, ATPlite luminescence, 48 h; series mostly up to 57.5 µM
Summary of the method: as §2

[9] = tested on: CASKI; test: as above; settings: Gynecologic cancer cell panel viability, ATPlite luminescence, 48 h; series mostly up to 57.5 µM
Summary of the method: as §2

[10] = tested on: Es-2; test: as above; settings: Gynecologic cancer cell panel viability, ATPlite luminescence, 48 h; series mostly up to 57.5 µM
Summary of the method: as §2

[11] = tested on: HeLa; test: as above; settings: Gynecologic cancer cell panel viability, ATPlite luminescence, 48 h; series mostly up to 57.5 µM
Summary of the method: as §2

[12] = tested on: Hek293T; test: as above; settings: Gynecologic cancer cell panel viability, ATPlite luminescence, 48 h, control line for the selectivity index; series mostly up to 57.5 µM
Summary of the method: as §2

[13] = tested on: JEG-3; test: as above; settings: Gynecologic cancer cell panel viability, ATPlite luminescence, 48 h; series mostly up to 57.5 µM
Summary of the method: as §2

[14] = tested on: OV90; test: as above; settings: Gynecologic cancer cell panel viability, ATPlite luminescence, 48 h; series mostly up to 57.5 µM
Summary of the method: as §2

[15] = tested on: PA-1; test: as above; settings: Gynecologic cancer cell panel viability, ATPlite luminescence, 48 h; series mostly up to 57.5 µM
Summary of the method: as §2

C=C(C)[C@@H]1CC[C@]2(CO)CC[C@]3(C)[C@H](CC[C@@H]4[C@@]5(C)CC[C@H](O)C(C)(C)[C@@H]5CC[C@]43C)[C@@H]12
inactive: max response [1] 1.98% | max response [2] 3.79% | max response [3] 2.42% | outcome [4] | outcome [5] | outcome [6] inactive [at 17.4 µM] | Potency [7] | Potency [8] | outcome [9] | Potency [10] | Potency [11] | Potency [12] | Potency [13] | Potency [14] | Potency [15]

CCNC(=O)OC1CCN(c2nncc3cc(OC)c(OC)cc23)CC1
inactive: max response [1] -1.25% | max response [2] 2.54% | max response [3] -16.1% | outcome [4] | outcome [5] | outcome [6] | Potency [7] | Potency [8] | outcome [9] | Potency [10] | Potency [11] | Potency [12] | Potency [13] | Potency [14] | Potency [15]

COc1ccc(C2C(C(=O)O)C(C(=O)O)C2c2ccc(OC)cc2O[C@@H]2O[C@H](CO)[C@@H](O)[C@H](O)[C@H]2O)c(O[C@@H]2O[C@H](CO)[C@@H](O)[C@H](O)[C@H]2O)c1 (stereo not given in full)
inactive: max response [1] -9.53% | max response [2] -17.5% | max response [3] 0.767% | max response [4] -1.86% | outcome [5] | outcome [6] inactive [at 17.4 µM] | Potency [7] | Potency [8] | outcome [9] | Potency [10] | Potency [11] | Potency [12] | Potency [13] | Potency [14] | Potency [15]

COc1ccc(C(=O)NCc2cc(C(C)C)no2)cc1OC1CCN(C)CC1
inactive: max response [1] -1.84% | max response [2] -4.29% | max response [3] 4.96% | max response [4] -1.9% | outcome [5] | outcome [6] | Potency [7] | Potency [8] | outcome [9] | Potency [10] | Potency [11] | Potency [12] | Potency [13] | Potency [14] | Potency [15]

CNc1nc(Cc2ccccc2)nc2c1CCNC[C@@H]2C
inactive: max response [1] -3.14% | max response [2] -0.288% | max response [3] -17.6% | max response [4] -9.65% | outcome [5] | outcome [6] | Potency [7] | Potency [8] | outcome [9] | Potency [10] | Potency [11] | Potency [12] | Potency [13] | Potency [14] | Potency [15]

C=C1C[C@H](O)[C@@H](O)[C@@]2(C)C1[C@@H](O)[C@H]1OC(=O)C3[C@@H](C)[C@@H](O)[C@H](O)C2[C@]31C (stereo not given in full)
inactive: max response [1] -9.79% | max response [2] 3.52% | max response [3] -3.92% | outcome [4] | outcome [5] | outcome [6] | Potency [7] | Potency [8] | outcome [9] | Potency [10] | Potency [11] | Potency [12] | Potency [13] | Potency [14] | Potency [15]

C=CC1(C)C=C2CC[C@H]3[C@@](C)(C(=O)O)CCC[C@]3(C)C2CC1 (stereo not given in full)
inactive: max response [1] -9.61% | max response [2] 2.61% | max response [3] 3.4% | max response [4] 5.04% | outcome [5] | outcome [6] | Potency [7] | Potency [8] | outcome [9] | Potency [10] | Potency [11] | Potency [12] | Potency [13] | Potency [14] | Potency [15]

CC1=C2C(=O)C=C(CO)C2C2OC(=O)C(CS(=O)(=O)O)C2C(OC(=O)Cc2ccc(O)cc2)C1 (stereo not given)
inactive: outcome [1] | max response [2] -5.22% | max response [3] -1.36% | max response [4] -6.7% | outcome [5] | outcome [6] inactive [at 17.4 µM] | Potency [7] | Potency [8] | outcome [9] | Potency [10] | Potency [11] | Potency [12] | Potency [13] | Potency [14] | Potency [15]

C[C@@]1(O)[C@H](O)[C@@H](CO)O[C@H]1n1cnc2c(=O)[nH]c(N)nc21
inactive: max response [1] 0.111% | max response [2] 0.681% | max response [3] -4.96% | outcome [4] | outcome [5] | outcome [6] | Potency [7] | Potency [8] | outcome [9] | Potency [10] | Potency [11] | Potency [12] | Potency [13] | Potency [14] | Potency [15]

Nc1nc2c(nc(Sc3ccc(Cl)cc3)n2[C@@H]2O[C@@H]3COP(=O)(O)O[C@H]3[C@H]2O)c(=O)[nH]1
inactive: max response [1] 1.71% | max response [2] 1.54% | max response [3] -3.37% | outcome [4] | outcome [5] | outcome [6] | Potency [7] | Potency [8] | outcome [9] | Potency [10] | Potency [11] | Potency [12] | Potency [13] | Potency [14] | Potency [15]

O=C(/C=C/c1ccc(O)c(O)c1)O[C@@H]1[C@@H](O)[C@H](OC2CCCCC2O)O[C@H](CO)[C@H]1O (stereo not given in full)
inactive: max response [1] 4.08% | max response [2] 1.79% | max response [3] 2.85% | max response [4] 9.07% | outcome [5] | outcome [6] inactive [at 17.4 µM] | Potency [7] | Potency [8] | outcome [9] | Potency [10] | Potency [11] | Potency [12] | Potency [13] | Potency [14] | Potency [15]

— PubChem BioAssay (NCATS)
